# From PubChem BioAssay
# Compounds with a hit are over-represented: about 2.4% of the library has one in this group of screens.
# Cruzain inh Det: blocks cruzain activity in presence of Triton detergent. purified cruzain, Z-FR-AMC fluorescence, 0.01% Triton. Potency, µM, hits mostly inhibitors. P25779. 200,000 tested, 0.43% active; also: nearly all actives have a fitted effect of over 40% in size
# Target sequence (P25779 123-467 limits assumed): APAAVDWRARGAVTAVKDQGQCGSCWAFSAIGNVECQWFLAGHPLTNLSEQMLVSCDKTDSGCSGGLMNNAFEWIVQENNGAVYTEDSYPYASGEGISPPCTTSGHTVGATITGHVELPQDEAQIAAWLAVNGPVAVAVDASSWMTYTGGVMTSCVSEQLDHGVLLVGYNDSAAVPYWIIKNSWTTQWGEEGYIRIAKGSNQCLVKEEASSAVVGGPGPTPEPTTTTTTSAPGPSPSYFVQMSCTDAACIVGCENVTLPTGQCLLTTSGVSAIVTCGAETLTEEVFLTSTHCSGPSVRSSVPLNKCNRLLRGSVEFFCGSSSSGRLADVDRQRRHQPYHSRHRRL
#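 Detergent-containing run (0.01% Triton X-100) in acetate buffer pH 5.5 with 5 mM DTT: enzyme at 1.5 nM final, 15 min compound preincubation at room temperature, then 2 uM Z-FR-AMC substrate. Activity taken as 60 s fluorescence increase at 360/450 nm.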
# Cruzain noTriton: inhibitors of Trypanosoma cruzi cruzain without detergent | P25779 | purified cruzain, Z-FR-AMC fluorescence, no detergent | Potency, µM, most hits filed as inhibitors | 200,000 tested, 2.3% active; also: nearly all actives have a fitted effect of over 40% in size
#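 Purified cruzain at 1.5 nM, pre-incubated 15 min with compound at room temperature in 100 mM sodium acetate pH 5.5, 5 mM DTT, 0.00005% Triton X-100. Reaction started with 2 uM Z-FR-AMC; AMC fluorescence increase over 60 s gives rate.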
# Hits are given with their value; – = inactive; ? = inconclusive. Calls follow the shape of the dose curve; as a rule, active = well fitted curve in the direction sought with a large enough effect; inconclusive = small, poorly fitted or top-dose-only effect, or another doubt; inactive = no such curve, though single readings can be large; an effect the other way counts as inactive or inconclusive.
SMILES,Cruzain inh Det,Cruzain noTriton
O=C1c2ccccc2C(=O)C12OC2c1ccc(Cl)cc1 (configuration not stated),–,–
O=c1cc(CSc2nnnn2-c2ccccc2)nc2nc[nH]n12,–,–
CN(C)CCCO[C@H]1[C@@H]2OC(C)(C)O[C@@H]2O[C@@H]1[C@H](O)CO,–,–
COc1ccc2[nH]cc(CCNc3ncnc4ccc(-c5cccnc5)cc34)c2c1,–,–
COc1ccc(C2=CSC(/N=C/c3ccc(F)cc3)=NN2)cc1,–,12.6µM
O=c1[nH]c(SCc2ccc(F)cc2)nc2c1cnn2-c1ccc(F)cc1,–,15.8µM
Cc1ccc(S(=O)(=O)Nc2ccccc2C(=O)OC(C)C(=O)Nc2ccc3ccccc3c2)cc1[N+](=O)[O-] (configuration not stated),–,7.9µM
CC(C)NC(=O)[C@@H]1C[C@H]1[C@@H](NC(=O)OCc1ccccc1)c1ccccc1,–,–
CCOc1ccc(CC(=O)NCCc2csc(-c3ccc(C(F)(F)F)cc3)n2)cc1,–,–
Cc1ccccc1C(=O)NC1(C(F)(F)F)C(=O)Nc2c1c(=O)[nH]c(=O)n2CCc1ccccc1 (configuration not stated),–,–
Cc1nc2ccc(S(=O)(=O)N(CC(=O)Nc3cccc(F)c3)Cc3ccccc3)cc2s1,–,–
COc1ccc(C2CC(c3ccccc3)=NN2C(=O)COC(=O)CNC(=O)c2ccccc2)cc1 (configuration not stated),8.91µM,10µM
COc1ccc(-c2noc(CNC(=O)c3ccc(OC)cc3OC)n2)cc1,–,–
CN(C)C(=O)c1ccc2c(c1[N+](=O)[O-])C(=O)c1ccccc1C2=O,–,–
CCCCNc1nc(C)nc2c1nc(-c1ccccc1)n2CCN1CCCC1,–,–
O=C(Nc1cccc(F)c1)C1CC(=O)N(c2ccc(Br)cc2)C1 (configuration not stated),–,–
CCc1ccc(NCc2cc3cc4c(cc3n(CC(=O)Nc3ccc(OC)cc3)c2=O)OCO4)cc1,–,–
O=C(O)c1ccc(COc2c(F)c(F)c(F)c(F)c2F)o1,28µM,16µM
O=C(CNc1ccccc1)N/N=C/c1cn(-c2ccccc2)nc1-c1ccccc1,–,25µM
CCc1ccc(NC(=O)Cn2nnc(C(=O)NCc3ccc(C)cc3)c2N)cc1,–,20µM
O=C(NCc1ccco1)c1ccc2c(c1)N(Cc1cccc(Cl)c1)C(=O)c1ccccc1S2(=O)=O,–,?
COc1ccc(Cl)cc1NC(=O)CSC1=Nc2ccccc2C2=NC(CC(=O)NC3CCCCC3)C(=O)N12 (configuration not stated),–,–
Cc1cccc2cc(C#N)c(SCC(=O)NNC(=O)Cc3ccccc3)nc12,–,25µM
COc1ccc(CCNc2nc(-c3sc(N)nc3C)cs2)cc1OC,14µM,10µM
CC1=CC2=NC(=O)/C(=C\c3cc(C)n(-c4ccc(F)cc4)c3C)C(=N)N2O1,–,–
SMILES,Cruzain inh Det,Cruzain noTriton
CCOC(=O)CN1C=C(c2ccc3ccccc3n2)C(C[N+](=O)[O-])c2ccccc21 (configuration not stated),–,25µM
CCCC1=NN2C(=N)/C(=C\c3cc(C)n(-c4cc(C)cc(C)c4)c3C)C(=O)N=C2S1,–,?
O=C(Cn1c(=O)oc2ccccc21)Nc1nc(-c2ccc(Br)cc2)cs1,–,15.8µM
O=C(COc1ccccc1-c1nc(-c2ccccc2)no1)Nc1cccc([N+](=O)[O-])c1,–,–
Cc1cccc(-n2ncc3c(Nc4ccc(Oc5ccc(Cl)cc5)cc4)ncnc32)c1,–,25µM
COC(=O)CC1C2(C)CC34OC5(C)O[C@@]6(C7/C(=C(/OC)C(C)C)C(=O)OC(c8ccoc8)[C@@]7(C)C(OC(=O)C(C)C)C(OC)[C@]6(O5)[C@@]13C)C(OC)[C@]4(OC)C2OC(C)=O (some centres not stated),–,?
O=[N+]([O-])c1ccc(N2CCN(S(=O)(=O)c3ccc4ccccc4c3)CC2)cc1NCC1CCCO1 (configuration not stated),–,15.8µM
Cc1ccc2c(=O)cc(CSc3ncn[nH]3)[nH]c2c1C,–,–
CN(C)c1nc(N)nc(Nc2ccccc2C#N)n1,–,–
CC1CCC(C(=O)NC(C(=O)OCC(=O)c2ccccc2)C(C)C)CC1 (configuration not stated),16µM,?
O=C(Nc1ccc(O)c(-c2nc3ccccc3o2)c1)C1(c2ccc(Cl)cc2)CCCC1,–,5µM
COC(=O)c1cccc(NC(=O)c2cc3sccc3n2C)c1,–,25µM
Cn1cnc(S(=O)(=O)N2CCC(C(=O)NCc3ccc(F)cc3)CC2)c1,–,–
CCCc1cc(=O)oc2cc(C)c(CN3CCCC3)c(O)c12,–,–
COc1ccc2[nH]cc(CCNc3nc(-c4ccc(N(C)C)cc4)nc4ccccc34)c2c1,–,25.1µM
Cn1c(=O)oc2cc(S(=O)(=O)N3CCCC(C(=O)NCc4ccc(F)cc4)C3)ccc21 (configuration not stated),–,?
CN(Cc1ccccc1)S(=O)(=O)c1ccc(NC(=S)NC(=O)C2CCCC2)cc1,–,2.5µM
COc1ccc2c(c1)C1C=CCC1C(c1cc3c(cc1Br)OCO3)N2 (configuration not stated),–,25µM
COc1cccc(/C=C/c2nc(C#N)c(NCCc3ccc(OC)c(OC)c3)o2)c1,–,?
CC1=C(c2ccc(C(C)C)cc2)S(=O)(=O)N=C1N1CCN(c2ccccc2F)CC1,–,–
CCCn1c(C)nc2c(N(CCOC)CCOC)nc(C)nc21,–,–
CCOc1ccc(CCNC(=O)c2ccc3c(c2)c(C)c(C)n3Cc2ccccc2)cc1OCC,–,?
COc1ccc(C(=O)COc2ccc(NC(C)=O)cc2)cc1,–,–
COc1cccc2cc(S(=O)(=O)c3ccc(F)c(C)c3)c(=O)oc12,–,–
COc1ccc(-c2csc3nc(-c4cccnc4)nc(Cl)c23)cc1OC,13µM,–
SMILES,Cruzain inh Det,Cruzain noTriton
Nc1ccc2cc3ccccc3cc2c1,–,13µM
Cc1nc2cccnc2n1C1CCN(C(=O)Nc2ccccc2)CC1,–,–
O=C(N/N=C/c1cn(-c2ccccc2)nc1-c1ccccc1)c1ccco1,–,–
O=C(Nc1ccc(Cl)c(Cl)c1)C1CC(=O)N(c2ccc(Br)cc2)C1 (configuration not stated),–,20µM
COC(=O)C1=C(C)N=c2s/c(=C/c3ccoc3)c(=O)n2C1c1ccccc1 (configuration not stated),–,–
Cc1cc2nc(-c3ccc(Br)cc3)cc(C(F)(F)F)n2n1,–,–
Cc1ccc(CCNC(=O)c2ccc3c(c2)c(C)c(C)n3Cc2ccccc2)cc1,–,13µM
COc1ccccc1C(=O)Nc1cccc(C(=O)OCc2cc(=O)n3c4c(sc3n2)CCCC4)c1,–,–
Cc1cc(NC(=O)c2ccc(NC(=O)CCS(=O)(=O)c3cccs3)cc2)ccc1Br,–,?
COc1ccc(C)cc1NC(=O)C(OC(=O)c1ccc(Cl)c(S(=O)(=O)N(C)c2ccccc2)c1)c1ccccc1 (configuration not stated),–,10µM
COc1cc(NS(=O)(=O)c2ccc(NC(=O)c3ccc(Cl)cc3Cl)cc2)nc(OC)n1,–,–
Cc1c(CCC(=O)NCc2cccc(Cl)c2)c(=O)oc2c(C)c(O)ccc12,–,?
Cc1ccc(CN2CCSc3ccc(C(=O)Nc4cc(C)cc(C)c4)cc32)cc1,–,10µM
N#Cc1c(NC2CCCCC2)nc(-c2ccco2)c2c1CCCC2,16µM,25µM
Cc1ccc2c(c1)c1c(c(=O)n(-c3ccccc3)c(=O)n1CC(=O)N1CCCC1)n2C,–,–
COc1cc(/C=N/NC(=O)c2cccc([N+](=O)[O-])c2)ccc1OCc1ccccc1,–,–
COc1cccc(CNC(=O)c2ccc3c(c2)c(C)c(C)n3Cc2ccccc2)c1,–,?
CCc1ccc(NC(=O)CSc2nc3c([nH]c4ccccc43)c(=O)n2-c2ccc(C)cc2)cc1,–,?
c1ccc(CN2CN=C(Nc3nc4ccccc4s3)NC2)cc1,?,–
Cc1sc2nc(SCc3ccccc3)n(Cc3ccco3)c(=O)c2c1C,–,?
